Results reported in PubChem BioAssay AID652192 (Johns Hopkins Ion Channel Center, 2013).
Measured potencies and affinities stand elsewhere. Calls of active or inactive are those of the source.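 The calls were made as follows: active = peak inhibition of the KCNQ2 potassium channel over 30% at some tested dose, with a fitted dose response curve; inactive = no inhibition at any dose, or no curve fitted.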

Target: Potassium voltage-gated channel subfamily KQT member 2 (Rattus norvegicus) (UniProt O88943)
Experiment: KCNQ2 channel inhibition, SAR follow-up, selectivity assay for TASK1 inhibitor project, cell-based, FluxOR thallium flux, concentration-response (AID 652192)
Conditions: KCNQ2 cell line, FluxOR thallium flux fluorescence; series mostly up to 30 µM; flux ratio, lower = inhibition: at the top concentration

Potassium voltage-gated channel subfamily KQT member 2 (Rattus norvegicus), sequence (O88943 whole entry, looked up): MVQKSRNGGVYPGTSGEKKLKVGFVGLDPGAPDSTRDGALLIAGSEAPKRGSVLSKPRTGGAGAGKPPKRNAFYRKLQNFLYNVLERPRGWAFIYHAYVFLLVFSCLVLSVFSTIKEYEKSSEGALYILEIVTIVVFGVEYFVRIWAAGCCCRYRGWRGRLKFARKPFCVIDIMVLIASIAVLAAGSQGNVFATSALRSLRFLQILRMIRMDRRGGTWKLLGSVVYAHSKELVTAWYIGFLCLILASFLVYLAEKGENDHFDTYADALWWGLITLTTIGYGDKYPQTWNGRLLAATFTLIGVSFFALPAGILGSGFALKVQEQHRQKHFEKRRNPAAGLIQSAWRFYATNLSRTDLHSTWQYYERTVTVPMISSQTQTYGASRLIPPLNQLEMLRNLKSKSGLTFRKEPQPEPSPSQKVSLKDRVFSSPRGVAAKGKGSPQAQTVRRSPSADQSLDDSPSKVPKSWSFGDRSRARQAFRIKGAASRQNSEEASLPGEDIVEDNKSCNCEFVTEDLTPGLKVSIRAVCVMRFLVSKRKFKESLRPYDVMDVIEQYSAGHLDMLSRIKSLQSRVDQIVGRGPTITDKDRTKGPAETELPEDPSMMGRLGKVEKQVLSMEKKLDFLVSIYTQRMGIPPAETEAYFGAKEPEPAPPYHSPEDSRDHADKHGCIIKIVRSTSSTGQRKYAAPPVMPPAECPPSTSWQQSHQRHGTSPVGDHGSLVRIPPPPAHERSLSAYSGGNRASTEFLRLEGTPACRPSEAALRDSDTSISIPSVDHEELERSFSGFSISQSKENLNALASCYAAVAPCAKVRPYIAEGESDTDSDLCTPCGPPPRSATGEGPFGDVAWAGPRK

Flux ratio, lower = inhibition, inactive:
O=C(Nc1cccc(NC(=O)c2ccccc2C(F)(F)F)c1)c1ccccc1 0.219, COc1cccc(OC)c1C(=O)Nc1cccc(NC(=O)c2cccc(C)c2)c1 0.164, CCOc1ccccc1NC(=O)c1cccc(NC(=O)c2ccccc2)c1 0.184, COc1cccc(C(=O)Nc2cccc(NC(=O)c3cccc(C)c3)c2)c1 0.169, CCOc1ccccc1NC(=O)c1cccc(NC(=O)c2cccc(Cl)c2)c1 0.168, COc1ccccc1C(=O)Nc1cccc(NC(=O)c2cccc3ccccc23)c1 0.22, CCOc1ccccc1NC(=O)c1cccc(NC(=O)c2ccc(OC)cc2)c1 0.172, COc1ccccc1C(=O)Nc1cccc(NC(=O)c2ccccc2C(C)C)c1 0.177, Cc1cccc(C(=O)Nc2cccc(NC(=O)c3cccs3)c2)c1 0.169, O=C(Nc1cccc(NC(=O)c2cccc(C(F)(F)F)c2)c1)c1ccccc1 0.145, COc1ccccc1C(=O)Nc1cccc(NC(=O)c2ccccc2)c1 0.162, Cc1cccc(C(=O)Nc2cccc(NC(=O)c3ccc(C(F)(F)F)cc3)c2)c1 0.16, Cc1cccc(C(=O)Nc2cccc(NC(=O)c3cccc(C(F)(F)F)c3)c2)c1 0.155, CC(C)c1ccccc1C(=O)Nc1cccc(NC(=O)c2ccccc2OC(F)(F)F)c1 0.173, O=C(Nc1cccc(NC(=O)C2CCCCC2)c1)c1ccccc1 0.215, Cc1cccc(C(=O)Nc2cccc(NC(=O)c3cccc(F)c3)c2)c1 0.405, CCOc1ccccc1NC(=O)c1cccc(NC(=O)C2CCCC2)c1 0.186, COc1ccccc1C(=O)Nc1cccc(NC(=O)c2ccccc2OC)c1 0.346, COc1ccc(C(=O)Nc2cccc(NC(=O)c3cccc(C)c3)c2)cc1 0.18, O=C(Nc1cccc(NC(=O)c2ccco2)c1)c1ccccc1 0.214, CCOc1ccccc1NC(=O)c1cccc(NC(=O)c2cccc(OC)c2)c1 0.172, COc1ccc(CC(=O)NCc2ccccc2-c2ccccc2C(=O)NCc2ccc(F)cc2F)cc1 0.098, CCOc1ccccc1C(=O)Nc1cccc(NC(=O)C2CCCC2)c1 0.144, Cc1cccc(C(=O)Nc2cccc(NC(=O)c3ccccc3OCC(C)C)c2)c1 0.148, COc1ccccc1NC(=O)c1cccc(NC(=O)C2CCCCC2)c1 0.175, CCOc1ccccc1NC(=O)c1cccc(NC(=O)C2CCCO2)c1 (configuration not stated) 0.195, CCOc1ccccc1NC(=O)c1cccc(NC(=O)c2ccccc2OC(F)(F)F)c1 0.183, CCOc1cccc(NC(=O)c2cccc(NC(=O)C3CCCC3)c2)c1 0.125, COc1ccccc1NC(=O)c1cccc(NC(=O)C2CCCC2)c1 0.19, Cc1cccc(C(=O)Nc2cccc(NC(=O)c3ccccc3C(C)C)c2)c1 0.166, COc1ccccc1C(=O)Nc1cc(NC(=O)c2cccc(C)c2)ccc1F 0.461, Cc1ccccc1C(=O)Nc1cccc(NC(=O)c2ccccc2)c1 0.195
